About 50 (0.02%) of roughly 290,000 compounds were called active. The list comes from a sample in which actives are over-represented; it also holds similar structures and randomly drawn compounds. Potency and affinity values are given separately. Unmarked numbers belong to inactive results.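 Rule for the calls: active = displacement of at least 50% at 20 µM, with a fluorescence ratio check between 0.3 and a set limit; inactive = the rest.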

The values below come from PubChem BioAssay AID1817 (Sanford-Burnham Center for Chemical Genomics, 2009).

For this test, the target named is E3 ubiquitin-protein ligase SIAH1 (Homo sapiens) (UniProt Q8IUQ4). The test can be described thus: blockers of Siah-1 interaction with plectin peptide – biochemical, fluorescence polarization, rhodamine-plectin, uHTS, primary screen (AID 1817).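 Note: plate controls were Siah plus tracer with DMSO for no effect and tracer alone without Siah for full effect.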 Conditions: Siah-1 / rhodamine-plectin peptide fluorescence polarization; at 20 µM; hits give high values.
Chain of E3 ubiquitin-protein ligase SIAH1 (Homo sapiens) (Q8IUQ4 whole entry, looked up): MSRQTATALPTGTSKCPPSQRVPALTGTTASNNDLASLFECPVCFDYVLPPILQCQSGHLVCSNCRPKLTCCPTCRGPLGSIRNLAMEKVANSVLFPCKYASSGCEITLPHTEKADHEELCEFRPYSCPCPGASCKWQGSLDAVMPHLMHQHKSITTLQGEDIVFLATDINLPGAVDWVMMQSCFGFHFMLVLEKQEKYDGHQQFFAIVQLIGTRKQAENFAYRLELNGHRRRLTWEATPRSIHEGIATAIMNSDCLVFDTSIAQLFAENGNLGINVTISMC
Turning to `CCc1nnc(NC(=O)c2ccc(COc3ccccc3Cl)o2)s1`, the displacement is 5.6%.
Next, `C=CCn1c(SCCC)nc(O)cc1=O`: 3%; `C=CCNC(=S)Nc1ccc2nsnc2c1`: 52.1% (active); `CN1C(=O)NC(c2ccccc2[N+](=O)[O-])C2=C1CC(C)(C)CC2=O` (centres undefined): 4.2%.
With `C=CCNC(=S)Nc1ccc2nc(C)c(C)nc2c1` the figure was 3.4%.
As for `COCCn1c(C)c(C(=O)O)sc1=S`, the displacement is 2.3%.
Take `COc1cc2ncnc(NCc3ccccc3C)c2cc1OC`: the displacement was 4.9%.
`O=C(COC(=O)c1ccc2c(c1[N+](=O)[O-])C(=O)c1ccccc1C2=O)NC1CC1`: the displacement was 76.3% (active).
Take `CC12CCC(C(=O)NCc3ccco3)(OC1=O)C2(C)C` (centres undefined): the displacement was 1.5%.
With `O=C(NN1C(=O)C2C(C1=O)C1C=CC2C12CC2)c1ccncc1` (centres undefined) the figure was 0.7%.
Next, `CCCc1nnc(NC(=O)C2CC(=O)N(CCc3ccc(F)cc3)C2)s1` (centres undefined): 24.3%.
As for `CCOc1ccccc1-c1c2cc(O)c(=O)cc-2oc2cc(O)c(O)cc12`, the displacement is 61.3% (active).
Turning to `CCN(CC)CCOC(=O)c1ccc(N/C=C(/C#N)c2nc(-c3ccc(OC)cc3)cs2)cc1`, the displacement is 8.3%.
Regarding `CCc1nnc(NS(=O)(=O)c2ccc(NC(=S)NC(=O)/C=C/c3ccc(OC)cc3)cc2)s1`, the displacement was 51.9% (active).
Take `Nc1c(O)ccc2c1C(=O)c1ccccc1C2=O`: the displacement is 14.9%.
As to `CCO/C=C1\C(=O)N(c2ccccc2)C(=O)c2ccccc21`, the displacement was 1.1%.
Next, `Cc1ccc(NC(=O)CCC(=O)OCc2ccc(Br)cc2)cc1`: 1.1%; `C/C(=N\OC(=O)Nc1ccccc1)c1cnn(-c2cc(C(F)(F)F)cc(C)n2)c1C`: 5.7%; `CCOC(=O)N1CCN(c2cc(NCCC(=O)O)c3c4c(onc24)-c2ccccc2C3=O)CC1`: 16.7%.
Regarding `Cc1ccc(NC(=O)Nc2cnccn2)cc1`, the displacement is -0.7%.
Next, `Cc1ccccc1Nc1nc(-c2sc(NC(=O)c3ccccc3)nc2C)cs1`: -5.4%.
`Cc1c(C)n(C(=O)CSc2ncn[nH]2)c2ccccc12`: the displacement was -4.9%.
Consider `Cc1cccc(C)c1NC(=O)C1CCCN1S(=O)(=O)c1ccc2c(c1)n(C)c(=O)c(=O)n2C` (centres undefined), for which the displacement is 2.2%.
Next, `COC(=O)C(C(=O)OC)C(c1ccccc1)C(C(=O)c1ccccc1)[N+](=O)[O-]` (centres undefined): 2%; `COc1ccc(CCn2c(N)c(C(=O)NCc3ccco3)c3nc4ccccc4nc32)cc1`: 57.5% (active).
Consider `CCC(NC(=O)CCc1c(C)c2cc3c(C)c(C)oc3cc2oc1=O)C(=O)N[C@@H](Cc1ccccc1)C(=O)O` (some centres undefined), for which the displacement is 34.5%.
With `Cc1ccc(S(=O)(=O)N2CCN(c3cccc(C)c3)CC2)cc1` the figure was 12.1%; with `CN(C)C(=O)c1ccc2c(c1[N+](=O)[O-])C(=O)c1ccccc1C2=O`, 60.6% (active).
On to `Cn1cc(NC(=O)OCc2ccc(Cl)cc2)c(C(F)(F)F)n1`, for which the displacement was 1.5%.
With `O=C(O)c1nc(-c2ccccc2)n(-c2cccc(C(F)(F)F)c2)n1` the figure was -2.9%.
For `CC(=O)Nc1ccc(N=Cc2c(O)c3ccccc3oc2=O)cc1`, the displacement is 1.2%.
For the compound `O=C(Nc1ccc(Br)cc1)c1ccc(N2C(=O)C3CC=C(Cl)CC3C2=O)cc1` (centres undefined), the displacement is -0.2%.
Next, `O=C(NN1C(=O)C2C3C=CC(C3)C2C1=O)c1ccncc1` (centres undefined): 3.2%; `O=C(N1CCN(c2ccccc2F)CC1)C12CC3CC(CC(C3)C1)C2`: -8.1%; `CSc1ccc(/C=C/C(=O)N2CCCN(C)CC2)cc1`: 4%.
With `Cc1nc(N)sc1-c1csc(Nc2ccccc2)n1` the figure was 3.2%.
Next, `CCCn1c(=C(C#N)C#N)s/c(=C2\C=Cc3ccccc3N2CC)c1=O`: 65.1% (active); `CCOCCCNc1nc2c(C)cccn2c(=O)c1/C=C1\SC(=S)N(CC(C)C)C1=O`: -1.2%.
Take `CC(C)(C)C(=O)Nc1ccc(C(=O)Nc2cccc(Oc3ccc(C(=O)O)c(C(=O)O)c3)c2)cc1`: the displacement was 24%.
Turning to `CC(C)CNS(=O)(=O)c1ccc(CC(C)C)cc1`, the displacement was 1.9%.
With `O=C(CSCc1nc2scc(-c3cccs3)c2c(=O)[nH]1)Nc1ccccn1` the figure was -4.4%.
On to `Cc1ccc(-n2nnc3c(=O)n(CC(=O)NCC4CCCO4)cnc32)cc1` (centres undefined), for which the displacement is -0.3%.
With `COc1ccccc1NC(=O)CN(Cc1ccco1)C(=O)c1ccc(-n2nc(C)cc2C)cc1` the figure was -1.4%; with `O=[N+]([O-])c1cc(Cc2ccccc2)cc(C=Nc2ccc(N3CCOCC3)cc2)c1O`, 50% (active); with `CCOC(=O)c1cccc(NC(=O)CSc2nnc(C)n2Cc2ccccc2)c1`, -0.6%.
On to `O=C(CCC1CCCC1)N1CCN(C(=O)c2ccco2)CC1`, for which the displacement was -6%.
Take `O=C(NC1CCCC1)c1ccc(COc2ccccc2Br)o1`: the displacement is 2.7%.
Next, `CN(CC(=O)Nc1cccc(F)c1)C(=O)c1ccc(-c2ccc(Cl)cc2)o1`: 4.6%; `Cc1ccc(-n2ncc3c(NNC(=O)c4ccco4)ncnc32)cc1C`: 3%.
As to `NS(=O)(=O)c1ccc(NC(=O)c2ccc(-c3ccccc3)cc2)cc1`, the displacement was 42.1%.
In the case of `Cc1ccc(NC2=CC(=O)C(=O)c3ccccc32)cc1`, the displacement was 3.3%.
Take `CCc1nnc(NS(=O)(=O)c2ccc(NC(=S)NC(=O)/C=C/c3ccccc3)cc2)s1`: the displacement was 11.7%.
As for `Oc1ccccc1/C=N/Nc1cccc2cccnc12`, the displacement is -2.4%.
Next, `CCCN1C(=O)/C(=C/c2c(NCCCOCC)nc3c(C)cccn3c2=O)SC1=S`: -2.4%; `CC(SCc1ccccc1)C(=O)Nc1ccccc1Br` (centres undefined): -6.3%; `COc1ccc(-c2nc3c4ccccc4ccn3c2CN2CCOCC2)cc1OC`: 13.8%.
Take `Nc1c(C(=O)NCc2ccco2)c2nc3ccccc3nc2n1CCc1ccc(F)cc1`: the displacement is 2.1%.
Regarding `Cc1ccc(N=Cc2sccc2C)cc1C`, the displacement is 1.9%.
For the compound `COc1cc(OC)c(-c2c3cc(O)c(=O)cc-3oc3cc(O)c(O)cc23)cc1OC`, the displacement was 48%.
